Reference: article PMC5540273 (PLoS ONE, 2017)

Tests used:
Settings in all cases: concentration: 1 μM, replicates: in singlicate; n = 1
CAMK4 = system: CAMK4
CAMKK1 = system: CAMKK1
CAMKK2 = system: CAMKK2
CASK = system: CASK
CDC2L1 = system: T1, CDC2L1
T1 construct: gene CDK11B

CDC2L2 = system: CDC2L2
CDC2L5 = system: T2, CDC2L5
T2 construct: gene CDK13

CDK11 = system: T3, CDK11
T3 construct: gene CDK19

CDK2 = system: CDK2
CDK3 = system: CDK3
CDK4-cyclinD1 = system: CDK4-cyclinD1
CDK4-cyclinD3 = system: CDK4-cyclinD3
CDK4 = system: CDK4
CDK5 = system: CDK5
CDK7 = system: CDK7
CDK8 = system: CDK8
CDK9 = system: CDK9
CDKL1 = system: CDKL1
CDKL2 = system: CDKL2
CDKL3 = system: CDKL3
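Note: KINOMEscan kinase panel screen.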

Row | Compound | %Inh (CAMK4) | %Inh (CAMKK1) | %Inh (CAMKK2) | %Inh (CASK) | %Inh (CDC2L1) | %Inh (CDC2L2) | %Inh (CDC2L5) | %Inh (CDK11) | %Inh (CDK2) | %Inh (CDK3) | %Inh (CDK4-cyclinD1) | %Inh (CDK4-cyclinD3) | %Inh (CDK4) | %Inh (CDK5) | %Inh (CDK7) | %Inh (CDK8) | %Inh (CDK9) | %Inh (CDKL1) | %Inh (CDKL2) | %Inh (CDKL3)
1 | Cc1ccccc1-c1cc(-c2c[nH]nc2-c2ccccn2)ccn1 [GW680061] | 0% | 0% | 0% | 25% | 0% | 9% | 0% | 2% | 0% | 17% | 0% | 0% | 0% | 0% | 0% | 23% | 0% | 0% | 10% | 0%
2 | Cc1nccc(-c2c(-c3ccc(F)cc3)ncn2CCCN2CCOCC2)n1.Cl [SB-282975] | 6% | 9% | 0% | 21% | 100% | 23% | 5% | 11% | 37% | 26% | 14% | 33% | 18% | 3% | 27% | 39% | 100% | 34% | 20% | 12%
3 | CC(C)c1ccc(O)cc1Nc1ccnc2ccc(C(F)(F)F)cc12 [GW482059] | 14% | 0% | 0% | 0% | 0% | 5% | 0% | 0% | 0% | 0% | 85% | 0% | 0% | 0% | 0% | 25% | 0% | 0% | 5% | 0%
4 | Cc1ccc(NC(=O)Nc2ccc(Cl)cc2)cc1-c1ccc(C(=O)Nc2ccncc2)cc1 [GSK1398472] | 0% | 0% | 0% | 21% | 0% | 13% | 0% | 8% | 0% | 8% | 0% | 10% | 2% | 0% | 0% | 8% | 0% | 3% | 19% | 1%
5 | CNc1cc(-c2ccc3c(N)n[nH]c3c2)nc(N)n1 [GSK2224810] | 0% | 5% | 11% | 6% | 3% | 30% | 0% | 8% | 0% | 9% | 3% | 0% | 18% | 0% | 2% | 26% | 0% | 17% | 0% | 0%
6 | CSc1ccc(-c2nc3n(c2-c2ccncc2)CCC3)cc1 [SKF-105561] | 30% | 0% | 0% | 3% | 15% | 24% | 30% | 0% | 0% | 0% | 0% | 0% | 27% | 0% | 0% | 0% | 0% | 7% | 0% | 0%
7 | c1ccc(-c2ccnc3[nH]ccc23)cc1 [SB-693578] | 0% | 10% | 11% | 26% | 0% | 6% | 0% | 20% | 0% | 2% | 0% | 19% | 22% | 0% | 6% | 35% | 0% | 2% | 12% | 0%
8 | CNc1nc(-c2ccc3c(N)n[nH]c3c2)cc(N2C[C@@H](C(=O)Nc3ccccc3)CC[C@H]2C)n1 [GSK2298859] | 0% | 21% | 29% | 24% | 0% | 21% | 0% | 0% | 0% | 0% | 0% | 2% | 25% | 0% | 0% | 7% | 0% | 3% | 0% | 0%
9 | Cc1ccc(NC(=O)c2ccc(Cl)cc2)cc1-c1ccc(C(=O)Nc2ccncc2)cc1 [GSK1398467] | 0% | 0% | 5% | 16% | 0% | 24% | 0% | 2% | 0% | 6% | 0% | 0% | 0% | 0% | 0% | 0% | 0% | 13% | 20% | 0%
10 | CNCc1ccc2nc(NC(=O)c3ccc(C(C)(C)C)cc3)cn2c1 | 6% | 0% | 12% | 18% | 16% | 4% | 33% | 4% | 0% | 7% | 14% | 0% | 3% | 0% | 8% | 1% | 3% | 0% | 0% | 0%
11 | COc1cccc(NC(=O)Nc2ccc(C)c(-c3ccc(C(=O)Nc4ccncc4)cc3)c2)c1 [GSK1398474] | 10% | 0% | 19% | 0% | 0% | 15% | 0% | 0% | 24% | 0% | 0% | 0% | 37% | 0% | 0% | 0% | 0% | 51% | 18% | 0%
12 | Nc1cccc(-c2ccc3c(N)n[nH]c3c2)n1 [GSK2192730] | 0% | 27% | 22% | 14% | 0% | 22% | 0% | 3% | 0% | 7% | 0% | 0% | 0% | 0% | 92.8% | 0% | 16% | 0% | 13% | 0%
13 | COc1ccc(CSc2nnc(-c3ccc4ncsc4c3)o2)cc1C(F)(F)F | 0% | 0% | 0% | 10% | 0% | 0% | 35% | 37% | 1% | 0% | 0% | 0% | 0% | 2% | 0% | 15% | 0% | 0% | 0% | 0%
14 | COc1ccc(CSc2nnc(-c3ccc4nccn4c3)o2)cc1C(F)(F)F | 0% | 0% | 0% | 15% | 4% | 5% | 50% | 40% | 0% | 4% | 7% | 13% | 0% | 10% | 13% | 21% | 0% | 21% | 7% | 18%
15 | Cc1ccc(NC(=O)Nc2ccc(Cl)c(C(F)(F)F)c2)cc1-c1ccc(C(=O)Nc2ccncc2)cc1 [GSK1398470] | 0% | 0% | 0% | 0% | 0% | 20% | 0% | 11% | 0% | 0% | 0% | 0% | 0% | 0% | 0% | 36% | 0% | 86% | 34% | 0%
16 | O=C1NC(=O)C(c2ccc(Cl)cc2)=C1Nc1ccc(O)cc1 [SB-340867] | 0% | 0% | 0% | 4% | 0% | 0% | 0% | 0% | 0% | 4% | 0% | 0% | 0% | 0% | 0% | 11% | 0% | 12% | 41% | 0%
17 | COc1ccc(Nc2nccc(-c3ccc(NC(=O)c4cc5cc(F)ccc5[nH]4)cc3)n2)cc1 [GSK1229496] | 0% | 0% | 17% | 0% | 0% | 14% | 0% | 22% | 0% | 0% | 0% | 0% | 39% | 0% | 0% | 20% | 0% | 0% | 0% | 0%
18 | COC(=O)C(Cc1ccccc1)NC(=O)NC1CCN(c2ccnc(Nc3ccc(F)cc3)n2)C1 (stereo not drawn) [GSK1379714] | 9% | 19% | 9% | 4% | 0% | 18% | 0% | 48% | 0% | 6% | 29% | 0% | 5% | 0% | 0% | 48% | 0% | 8% | 9% | 0%
19 | O=c1cc(N2CCOCC2)nc2n(Cc3cccc(Cl)c3Cl)c3ccccc3n12 [GSK2299009] | 9% | 27% | 29% | 10% | 0% | 11% | 0% | 94.4% | 0% | 29% | 0% | 0% | 31% | 16% | 0% | 0% | 6% | 15% | 14% | 0%
20 | CC(=O)c1cccc(NC(=O)NC2CCN(c3ccnc(Nc4ccc(F)cc4)n3)C2)c1 (stereo not drawn) [GSK1379710] | 0% | 26% | 24% | 6% | 0% | 17% | 0% | 80% | 8% | 6% | 0% | 0% | 38% | 0% | 7% | 76% | 17% | 27% | 59% | 0%
21 | Fc1ccc(-c2nn3cccc(F)c3c2-c2ccncc2)cc1 [GW475620] | 19% | 0% | 5% | 4% | 0% | 0% | 0% | 10% | 7% | 0% | 1% | 0% | 24% | 17% | 0% | 15% | 0% | 0% | 14% | 0%
